High-throughput results from PubChem BioAssay.
The list is not random: actives were taken first. Their share in the collection is about 11%.
VDR inh = blocks the human vitamin D receptor | P11473 | VDR-SRC2-3 peptide fluorescence polarization, 2 h | Potency, µM, inactives show max response, negative = inhibition, most hits filed as inhibitors | hit rate 0.93% among 400,000; also: % is scaled to controls: 0 for no effect and ±100 for the full control effect
Target sequence (P11473 whole entry, looked up): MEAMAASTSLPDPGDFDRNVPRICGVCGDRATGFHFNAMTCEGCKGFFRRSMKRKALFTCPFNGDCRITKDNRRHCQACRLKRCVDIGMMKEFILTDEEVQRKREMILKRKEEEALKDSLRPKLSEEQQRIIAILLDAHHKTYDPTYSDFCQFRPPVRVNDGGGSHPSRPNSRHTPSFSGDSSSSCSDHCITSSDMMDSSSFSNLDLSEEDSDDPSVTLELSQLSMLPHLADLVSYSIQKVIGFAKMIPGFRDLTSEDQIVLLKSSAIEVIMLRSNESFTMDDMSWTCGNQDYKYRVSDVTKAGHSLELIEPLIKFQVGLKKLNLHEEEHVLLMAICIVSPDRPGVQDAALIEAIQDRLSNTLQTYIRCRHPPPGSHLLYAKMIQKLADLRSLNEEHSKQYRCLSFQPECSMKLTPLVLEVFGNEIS
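Reagent solutions, kept cold and dark, are dispensed first; compounds are then pinned in at 23 nl, plates briefly spun, and incubated 2 h at ambient temperature. Inhibition of VDR–SRC2-3 peptide binding is read by fluorescence polarization.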
PLK1 PBD inh = PLK1 (human) polo-box domain binding inhibition | Plk1 PBD binding of FITC phosphopeptide, fluorescence polarization | hit rate 2.8% among 360,000 | P53350 | Potency, µM, without a hit: max response, negative = inhibition, usual class: inhibitors | AID 720504; also: series mostly up to about 57 µM; % is scaled to controls: 0 for no effect and ±100 for the full control effect; nearly all actives have a fitted effect of over 65% in size
BAZ2B block = blocks human BAZ2B; Q9UIF8; AlphaScreen BAZ2B-H3K14Ac peptide displacement; Potency, µM (doses to about 114 µM), for inactives: at the top dose activity change, negative = inhibition, usual class: inhibitors; hit rate 4.4% among 360,000; AID 504333; also: % is scaled to controls: 0 for no effect and ±100 for the full control effect; nearly all actives have a fitted effect of over 60% in size
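AlphaScreen displacement: compounds (up to 110uM) incubated 30 min at room temperature with a preformed 50 nM BAZ2B/50 nM biotinylated H3K14Ac peptide complex in PBS pH 7.4 with Tween-20. Donor and acceptor beads at 10 ug/mL final added, 20 min light-protected before reading.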
JMJD2A Tudor = inhibitors of human JMJD2A Tudor domain | AlphaScreen JMJD2A-Tudor / H3K4me3 peptide binding | Potency, µM (highest dose often 114 µM), for inactives: at the top dose activity change, negative = inhibition, usual class: inhibitors | hit rate 4.4% among 390,000 | AID 504339; also: % is scaled to controls: 0 for no effect and ±100 for the full control effect; nearly all actives have a fitted effect of over 50% in size
G9a inh = blocks human histone lysine methyltransferase G9a; hit rate 8.8% among 350,000; Potency, µM (titrated, usually from 102 µM), for inactives: at the top dose activity, negative = inhibition, hits mostly inhibitors; G9a H3K9 monomethylation, AlphaScreen, 2 h; AID 504332; Q96KQ7; also: % is scaled to controls: 0 for no effect and ±100 for the full control effect; nearly all actives have a fitted effect of over 75% in size
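Enzyme 20 nM + cpd, 15 min RT; add b-H3K9 pep 500 nM / SAM 20 uM; 2 h RT; anti-H3K9me1 Ab 0.5 ug/mL + SA donor / anti-rabbit acceptor beads 20 ug/mL each, 10 min; AlphaScreen read.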
HP1b chromo inh = HP1-beta chromodomain-methylated histone interaction inhibition; Potency, µM (series often up to 114 µM), inactives show top-dose activity change, negative = inhibition, actives largely listed as inhibitors; AlphaScreen HP1-beta / biotin-H3K9me3 peptide binding; P83916; hit rate 0.56% among 390,000; also: nearly all actives have a fitted effect of over 70% in size
Target sequence (P83916 whole entry, looked up): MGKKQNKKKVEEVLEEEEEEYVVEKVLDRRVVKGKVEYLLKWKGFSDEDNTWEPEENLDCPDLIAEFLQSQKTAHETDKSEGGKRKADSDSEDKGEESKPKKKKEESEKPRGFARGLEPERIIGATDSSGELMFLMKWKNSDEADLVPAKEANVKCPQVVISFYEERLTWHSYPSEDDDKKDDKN
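AlphaScreen: HP1-beta (50 nM) preformed 30 min with biotin-H3(1-18)K9me3 peptide (50 nM) in PBS pH 7.4, 0.01% Tween-20. Compound added for 30 min at RT, then streptavidin donor/nickel chelate acceptor beads (10 ug/mL) for 30 min.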
Numbers without * were called inactive; ! = not confirmed by another sample; [ ] = remark or other dose. Calls follow the shape of the dose curve; as a rule, active = well fitted curve in the direction sought with a large enough effect; inconclusive = small, poorly fitted or top-dose-only effect, or another doubt; inactive = no such curve, though single readings can be large; an effect the other way counts as inactive or inconclusive. Potency is read from the fitted curve at half-maximal effect.

How did CCC(=O)NC(c1ccc([N+](=O)[O-])cc1)c1c(O)ccc2ccccc12 (stereo not drawn) do in these assays?
VDR inh: 2%; PLK1 PBD inh: -1%; BAZ2B block: -37%; JMJD2A Tudor: inconclusive; G9a inh: inconclusive; HP1b chromo inh: 9%

How did Cc1ccc[n+](-c2nc3ccccc3nc2C(=C=[N-])C#N)c1 do in these assays?
VDR inh: -5%; PLK1 PBD inh: 2%; BAZ2B block: inconclusive; JMJD2A Tudor: -6%; G9a inh: 50µM*!; HP1b chromo inh: 6%

How did COc1ccc(N(Cc2ccccc2)N=O)cc1 do in these assays?
VDR inh: -14%; PLK1 PBD inh: -14%; BAZ2B block: 0%; JMJD2A Tudor: 27%; G9a inh: 40µM*; HP1b chromo inh: 51%

What do the screens show for `CCOC(=O)c1ccc(N2C(=O)CC(Sc3nnc(C)s3)C2=O)cc1` (stereo not drawn)?
VDR inh: -3%; PLK1 PBD inh: inconclusive; BAZ2B block: -12%; JMJD2A Tudor: 50µM*; G9a inh: 10µM*; HP1b chromo inh: -23%

What do the screens show for `COc1ccc(CN(Cc2cccnc2)S(=O)(=O)c2ccc(-n3cnnn3)c(C)c2)cc1OC`?
VDR inh: -15%; PLK1 PBD inh: 0%; BAZ2B block: -37%; JMJD2A Tudor: -24%; G9a inh: 16µM*; HP1b chromo inh: 10%

How did O=C(/C=C/c1ccccc1Cl)c1ccc(O)cc1 do in these assays?
VDR inh: inconclusive; PLK1 PBD inh: -3%; BAZ2B block: -23%; JMJD2A Tudor: -18%; G9a inh: -12%; HP1b chromo inh: -38%

Results for COc1cc(CNCc2ccncc2)cc(OC)c1OC ?
VDR inh: -28%; PLK1 PBD inh: -3%; BAZ2B block: 1%; JMJD2A Tudor: -29%; G9a inh: -4%[0.501 µM]; HP1b chromo inh: 24%

What do the screens show for `Cc1ccccc1CNC(=O)CC1C(=O)NCCN1CC1CCCCC1` (stereo not drawn)?
VDR inh: 4%; PLK1 PBD inh: -9%; BAZ2B block: -10%; JMJD2A Tudor: -15%; G9a inh: inconclusive; HP1b chromo inh: 32%

Results for O=C(/C=C/c1cccs1)c1ccc([N+](=O)[O-])cc1 ?
VDR inh: -18%; PLK1 PBD inh: 5%; BAZ2B block: -29%; JMJD2A Tudor: -16%; HP1b chromo inh: 0%

What do the screens show for `O=C1OC(c2ccccc2)/C(=C(/O)c2ccccc2)C1=O` (stereo not drawn)?
VDR inh: -30%; PLK1 PBD inh: -3%; BAZ2B block: 0%; JMJD2A Tudor: 35µM*; G9a inh: -8%[12.7 µM]; HP1b chromo inh: 0%

Results for Oc1c(Br)cc(/C=N/n2c(-c3ccccc3)n[nH]c2=S)c(Br)c1O ?
BAZ2B block: 1.8µM*; G9a inh: 1.8µM*

Results for c1ccc(CCn2nnnc2CN2CCCc3ccccc32)cc1 ?
VDR inh: -15%; PLK1 PBD inh: 13µM*; BAZ2B block: -35%; JMJD2A Tudor: -22%[11.4 µM]; G9a inh: inconclusive; HP1b chromo inh: -21%

What do the screens show for `COc1cc(C2C(C(=O)c3ccco3)=C(O)C(=O)N2c2cc(C)on2)cc(Br)c1O` (stereo not drawn)?
VDR inh: -9%; PLK1 PBD inh: -3%; BAZ2B block: 1%; JMJD2A Tudor: inconclusive; G9a inh: 0%[59 µM]; HP1b chromo inh: -4%

How did Cc1cc(OCCN2CCOCC2)ccc1[N+](=O)[O-] do in these assays?
VDR inh: -20%; PLK1 PBD inh: -13%; BAZ2B block: 50µM*; JMJD2A Tudor: 0.71µM*; G9a inh: 7.9µM*; HP1b chromo inh: inconclusive

What do the screens show for `CC1CCN(S(=O)(=O)c2cc3c4c(c2)C(C)C(=O)N4CCC3)CC1` (stereo not drawn)?
VDR inh: 4%; PLK1 PBD inh: -1%; BAZ2B block: -5%; JMJD2A Tudor: -11%; G9a inh: 18%; HP1b chromo inh: 47%

What do the screens show for `O=[N+]([O-])c1cccc(-c2nnc(-c3ccccc3)o2)c1`?
VDR inh: -10%; PLK1 PBD inh: -8%; BAZ2B block: -33%; JMJD2A Tudor: -15%; G9a inh: -3%; HP1b chromo inh: 22%

Results for CCOc1ccc(NC2CCCCC2NS(=O)(=O)c2ccccc2)cc1 (stereo not drawn) ?
VDR inh: -1%; PLK1 PBD inh: -3%; BAZ2B block: 45µM*; JMJD2A Tudor: 56µM*; G9a inh: inconclusive; HP1b chromo inh: inconclusive

Results for CCCN(C(=O)c1ccc([N+](=O)[O-])c(C)c1)c1c(N)n(Cc2ccccc2)c(=O)[nH]c1=O ?
VDR inh: -1%; PLK1 PBD inh: 0%; BAZ2B block: -32%; JMJD2A Tudor: -13%; G9a inh: inconclusive; HP1b chromo inh: 23%

What do the screens show for `Cc1[nH]n(-c2ccccc2)c(=O)c1C=Nc1ccc(S(=O)(=O)NC(N)=O)cc1`?
VDR inh: -3%; PLK1 PBD inh: 2%; BAZ2B block: -22%; JMJD2A Tudor: -2%; G9a inh: inconclusive; HP1b chromo inh: 43%

How did C=CCn1c(Cc2cccs2)nnc1SCC(=O)c1cccc(Br)c1 do in these assays?
VDR inh: inconclusive; PLK1 PBD inh: inconclusive; BAZ2B block: -7%; JMJD2A Tudor: -25%[57.1 µM]; G9a inh: 32µM*; HP1b chromo inh: 29%

What do the screens show for `CC(=O)N1CCc2c(sc(NC(=O)Cc3ccc(F)cc3)c2C#N)C1`?
VDR inh: -12%; PLK1 PBD inh: -19%; BAZ2B block: 1%; JMJD2A Tudor: 0%; G9a inh: 22%; HP1b chromo inh: 22%

How did Cc1[nH]n(-c2ccccc2)c(=O)c1/C=N/NC(=O)c1cccc([N+](=O)[O-])c1 do in these assays?
VDR inh: 5%; PLK1 PBD inh: -4%; BAZ2B block: -4%; JMJD2A Tudor: -21%; G9a inh: 31%[2.33 µM]; HP1b chromo inh: 36%

What do the screens show for `CN1CCc2c(sc3c2C(=O)NC(c2ccc(OC(=O)c4ccc(C(C)(C)C)cc4)cc2)N3)C1` (stereo not drawn)?
VDR inh: 23%; BAZ2B block: -34%; JMJD2A Tudor: -17%; G9a inh: 7.9µM*; HP1b chromo inh: 5%

How did Cc1nc(SCc2ccc(O)c([N+](=O)[O-])c2)n[nH]1 do in these assays?
VDR inh: -13%; PLK1 PBD inh: -15%; BAZ2B block: -4%; JMJD2A Tudor: inconclusive; G9a inh: 6.3µM*; HP1b chromo inh: 11%[57 µM]

Results for COc1ccc(C(=O)NC(=S)Nc2ccc(CN3CCOCC3)cc2)cc1 ?
VDR inh: 19%; PLK1 PBD inh: 0%; BAZ2B block: -34%; JMJD2A Tudor: -12%; G9a inh: 45µM*; HP1b chromo inh: -6%

Results for COCCNC(=O)C1Nc2ccc(C(F)(F)F)cc2C2C=CCC12 (stereo not drawn) ?
VDR inh: -5%; PLK1 PBD inh: -18%; JMJD2A Tudor: -30%; HP1b chromo inh: 10%
